We go through 14 molecules from PubChem BioAssay.

The nature of assay [1]: inhibitors of TNFa-induced NFkB p65 translocation, primary screen, imaging, HUVEC, MLSMR starter and 10KST1 sets (AID 438;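 active = inhibition above 20% together with a positive visual image hit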;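 note: compound added about 3h40 before a 20 min TNFalpha stimulation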;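 for inhibition: signal is the nuclear over cytoplasmic p65 intensity ratio per well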). Particulars: HUVEC TNFa-induced p65 nuclear translocation; cell count: measured here: nuclei count (cytotoxicity indicator), at 2.08 µM; inhibition: at 2 µM, stronger effect = higher value, 0% TNFa-plus-vehicle, 100% no-TNFa wells.
A short description of assay [2]: inhibitors of mutant huntingtin aggregation, primary screen, imaging, exon1htt(103Q)mCFP cells, high-content imaging (AID 483;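 active = visual image review flags a hit and inhibition of aggregation exceeds 20%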;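 note: compound exposure lasted 3 days before fixation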;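 for nuclei count: percent of the per-plate median nuclei count of sample wells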). Particulars: exon1htt(103Q)mCFP cell line, aggregate imaging, at 2 µM; inhibition of aggregation: stronger effect = higher value; nuclei count: measured here: cell count, toxicity.
Assay [3] is described as follows: inhibitors of E-selectin induction by TNFa, primary screen, imaging, HUVEC, immunofluorescence, MLSMR starter and 10KST1 sets (AID 487;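 active = visually confirmed hit in the image check and inhibition above 20%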;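 for inhibition: signal is fraction of cell area covered by stained E-selectin grains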;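 for nuclei count: 100% = median nuclei count of all wells on the same plate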). The conditions noted are these: HUVEC TNFalpha-induced E-selectin immunofluorescence imaging, at 2 µM; inhibition: stronger effect = higher value; nuclei count: measured here: cell number, toxicity.
Assay [4] addresses Voltage-gated potassium channel subunit beta-2 (Rattus norvegicus) (UniProt P62483). Kind of assay: KvBeta enzyme negative modulators, primary screen, biochemical, NADPH fluorescence (AID 622;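 active = fluorescence slope higher than the sample average by over 3 SD, cut at about -0.22 in these data, passing the limit was not always enough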;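 note: slope of raw intensity against log time taken from 70 to 1610 s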). Particulars: recombinant KvBeta, 4-cyanobenzaldehyde reduction, at 10 µM, stronger effect = higher value.
Assay [5] shares this target. The experiment in a line: KvBeta positive modulators, primary screen, biochemical, NADPH fluorescence (AID 623;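 active = NADPH fluorescence slope more negative than the mean of all samples by about 3 SD, 99.7% confidence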;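 note: fluorescence intensity change per second fitted from 20 to 320 s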). The conditions noted are these: Recombinant KvBeta, NADPH fluorescence decrease slope, 10 min; at 10 µM; stronger effect = lower value.
Assay [6] concerns the target Alpha-2C adrenergic receptor (Homo sapiens) (UniProt P18825). Kind of assay: modulators of alpha2C/GIRK thallium flux, primary screen, cell-based, HEK293 alpha2C/GIRK1/2 (AID 624;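 active = fluorescence slope after compound addition differing from the mean of all screened samples at 99.7% confidence, in either direction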;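 note: slope of fluorescence ratio to pre-addition baseline per second over 15 to 24 s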). The conditions noted are these: thallium flux BTC fluorescence, at 10 µM, actives lie on both sides.
A short description of assay [7]: inhibitors of Sendai virus-induced IRF3 signaling, primary screen, TLR/RLR signaling modifier project, cell-based, Sendai virus stimulus, luciferase, 10K MLSCN set (AID 602276).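 Note: firefly luciferase from ISG56 promoter only with Renilla not read in this screen; 0% = Sendai virus plus DMSO and 100% = medium plus DMSO without virus.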 Particulars: HEK293 RL24 IRF3 luciferase reporter, at 10 µM, stronger effect = higher value. Background: A reporter such as luciferase makes a cellular process visible.
A short description of assay [8]: inhibitors of poly I:C-induced TLR3 signaling, primary screen, cell-based, poly I:C stimulus, luciferase, 10K MLSCN set (AID 602277;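 active = inhibition of the reporter signal at or above 50%; inactive = inhibition below 50%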). The conditions noted are these: HEK293-TLR3 RL24 IRF3 luciferase reporter, at 10 µM, stronger effect = higher value.

Activity calls are given as the source filed them.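 Rule for the calls, unless noted: active = inhibition at or above 50% at 10 µM; inactive = inhibition below 50%.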

Sequence of Alpha-2C adrenergic receptor (Homo sapiens) (P18825 whole entry, looked up): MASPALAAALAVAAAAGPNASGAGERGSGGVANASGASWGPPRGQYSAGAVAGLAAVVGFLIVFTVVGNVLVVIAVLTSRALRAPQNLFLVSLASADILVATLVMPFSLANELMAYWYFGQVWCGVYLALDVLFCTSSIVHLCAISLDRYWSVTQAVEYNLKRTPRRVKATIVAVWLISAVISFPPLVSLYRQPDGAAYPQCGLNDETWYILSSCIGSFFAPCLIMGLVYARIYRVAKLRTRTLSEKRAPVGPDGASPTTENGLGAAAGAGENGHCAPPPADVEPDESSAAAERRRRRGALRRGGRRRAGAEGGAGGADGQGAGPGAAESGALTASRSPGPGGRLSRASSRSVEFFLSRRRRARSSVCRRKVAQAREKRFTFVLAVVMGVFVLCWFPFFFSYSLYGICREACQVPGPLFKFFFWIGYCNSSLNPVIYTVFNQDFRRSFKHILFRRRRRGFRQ
Sequence of Voltage-gated potassium channel subunit beta-2 (Rattus norvegicus) (P62483 whole entry, looked up): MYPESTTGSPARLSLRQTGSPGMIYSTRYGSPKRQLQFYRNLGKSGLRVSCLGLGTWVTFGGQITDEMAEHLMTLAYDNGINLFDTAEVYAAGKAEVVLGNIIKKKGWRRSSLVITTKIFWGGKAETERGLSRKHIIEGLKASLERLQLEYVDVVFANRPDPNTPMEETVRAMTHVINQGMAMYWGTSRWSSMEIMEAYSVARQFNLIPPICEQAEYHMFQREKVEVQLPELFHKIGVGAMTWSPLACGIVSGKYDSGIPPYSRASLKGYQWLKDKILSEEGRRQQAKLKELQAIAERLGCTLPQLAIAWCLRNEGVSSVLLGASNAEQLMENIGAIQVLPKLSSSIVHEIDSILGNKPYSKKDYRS

For `Cc1csc2ncc(C(=O)Nc3ccccc3Cl)c(=O)n12`, the cell count in assay [1] stood at 677. In addition, the inhibition (usually the drop in the measured response relative to a control, in per cent) in assay [1] was 5.8% (inactive); in assay [3], -12.3% (inactive); in assay [7], -29% (inactive); in assay [8] it was -83.1% (inactive). Moreover, the inhibition of aggregation in assay [2] was -20% (inactive). In addition, the nuclei count worked out at 95.1% in assay [2] and 116% in assay [3]. For the same molecule, in assay [4], the fluorescence slope is -0.486 (inactive). In addition, in assay [5], the NADPH fluorescence slope is 5.1e-06 (inactive). In addition, in assay [6], the slope was 0.00716 (inactive).
For the molecule `COc1ccc(OC)c(NC(=O)CCN2CCC(C)CC2)c1`, the cell count in assay [1] was found to be 446. The inhibition is -6.2% (inactive) in assay [1], -120% (inactive) in assay [3], -15.8% (inactive) in assay [7] and -0.553% (inactive) in assay [8]. For the same molecule, the inhibition of aggregation in assay [2] was 15.7% (inactive). Also, the nuclei count worked out at 101% in assay [2] and 220% in assay [3]. Further, the fluorescence slope in assay [4] was -0.59 (inactive). In addition, the NADPH fluorescence slope in assay [5] is -3.6e-05 (inactive). Also, the slope in assay [6] was 0.00565 (inactive).
In the case of `COC(=O)c1[nH]c2c(c1C)C(=O)CC(c1cc(OC)ccc1OC)C2` (centres undefined), the cell count in assay [1] was 546. Besides, the inhibition is -4.2% (inactive) in assay [1], -36.2% (inactive) in assay [3], 38.3% (inactive) in assay [7] and 21.5% (inactive) in assay [8]. Further, the inhibition of aggregation in assay [2] is 30.2% (inactive). For the same molecule, the results for the nuclei count in assay [2] and in assay [3] were 81% and 114%, respectively. Moreover, the fluorescence slope in assay [4] was -0.573 (inactive). For the same molecule, in assay [5], the NADPH fluorescence slope is -1.2e-05 (inactive). In addition, the slope in assay [6] was 0.00652 (inactive).
Take `CCOc1ccc2[nH]c(=O)c(C(c3nnnn3CC3CCCO3)N3CCc4ccccc4C3)cc2c1` (centres undefined): in assay [1], the cell count was 702. For the same molecule, the inhibition in assay [1] was 12.9% (inactive); in assay [3] it was -1.8% (inactive); in assay [7], 20.7% (inactive); in assay [8] it was 31.2% (inactive). Also, the inhibition of aggregation in assay [2] was 3.6% (inactive). The nuclei count in assay [2] turned out to be 69%; in assay [3], 119%. Besides, the fluorescence slope in assay [4] was -0.598 (inactive). For the same molecule, the NADPH fluorescence slope in assay [5] is -8.5e-06 (inactive). Further, in assay [6], the slope is 0.00562 (inactive).
Take `CCOC(=O)c1[nH]c(=O)c2ccccc2c1O`: the cell count in assay [1] was 367. The inhibition in assay [1] is -3.9% (inactive); in assay [3], -0.2% (inactive); in assay [7] it was -11.9% (inactive); in assay [8], -8.42% (inactive). In addition, in assay [2], the inhibition of aggregation was 2.9% (inactive). Besides, the nuclei count in assay [2] was determined as 96.9%; in assay [3] it was 116%. In assay [4], the fluorescence slope is -0.512 (inactive). Further, the NADPH fluorescence slope in assay [5] was -1.7e-05 (inactive). Moreover, the slope in assay [6] was 0.00472 (inactive).
In the case of `COc1ccc2nc(NC(=O)C3CCCN(S(=O)(=O)c4cccc5nsnc45)C3)sc2c1` (centres undefined), the cell count in assay [1] was found to be 607. Moreover, the inhibition in assay [1] was -3.9% (inactive); in assay [3] it was 2% (inactive); in assay [7] it was -3.68% (inactive); in assay [8] it was -37.1% (inactive). For the same molecule, in assay [2], the inhibition of aggregation was -14% (inactive). In addition, the nuclei count is 113% in assay [2] and 122% in assay [3]. Also, the fluorescence slope in assay [4] was -0.455 (inactive). Moreover, the NADPH fluorescence slope in assay [5] is 3.3e-05 (inactive). Moreover, the slope in assay [6] was 0.00595 (inactive).
As for `CC(=O)N1CCN(C(C)=O)C1c1ccccc1`, the cell count in assay [1] amounted to 464. Further, the inhibition in assay [1] is 6% (inactive); in assay [3], -231% (inactive); in assay [7], -22% (inactive); in assay [8], -25.1% (inactive). Moreover, the inhibition of aggregation in assay [2] is -9.6% (inactive). For the same molecule, the nuclei count in assay [2] came out at 106%; in assay [3] it was 133%. Further, the fluorescence slope in assay [4] was -0.376 (inactive). For the same molecule, the NADPH fluorescence slope in assay [5] is 5.2e-06 (inactive). For the same molecule, the slope in assay [6] is 0.00709 (inactive).
Consider `O=C(NCc1ccc(F)cc1)c1cc2ccccn2n1`, for which the cell count in assay [1] worked out at 589. The inhibition in assay [1] is 4.4% (inactive); in assay [3], -1% (inactive); in assay [7], 1.23% (inactive); in assay [8] it was -17.7% (inactive). Besides, in assay [2], the inhibition of aggregation is 6% (inactive). For the same molecule, the nuclei count in assay [2] is 97%; in assay [3] it was 107%. Further, in assay [4], the fluorescence slope is -0.601 (inactive). In addition, the NADPH fluorescence slope in assay [5] was -3.6e-05 (inactive). Further, in assay [6], the slope is 0.00683 (inactive).
Turning to `COCCNC(=O)C(c1cccc(OC)c1)N(Cc1cccs1)C(=O)Cn1nnc2ccccc21` (centres undefined), the cell count in assay [1] was found to be 722. Besides, the inhibition was -15.1% (inactive) in assay [1], -34.3% (inactive) in assay [3], 12.4% (inactive) in assay [7] and 20.1% (inactive) in assay [8]. Further, the inhibition of aggregation in assay [2] was 8% (inactive). For the same molecule, the nuclei count in assay [2] and in assay [3] was 109% throughout. Moreover, the fluorescence slope in assay [4] was -0.622 (inactive). Further, the NADPH fluorescence slope in assay [5] was -5.4e-05 (inactive). Also, the slope in assay [6] was 0.00445 (inactive).
For `COc1ccc2cc(C(=O)NCc3ccco3)c(=Nc3ccc(C(=O)O)cc3)oc2c1`, the cell count in assay [1] is 507. The inhibition in assay [1] is -12.8% (inactive); in assay [3], -56.7% (inactive); in assay [7] it was 16.4% (inactive); in assay [8], 3.42% (inactive). For the same molecule, the inhibition of aggregation in assay [2] is 19% (inactive). Moreover, the figures for the nuclei count in assay [2] and in assay [3] were 96.3% and 120%, respectively. In addition, the fluorescence slope in assay [4] was -0.372 (inactive). In addition, the NADPH fluorescence slope in assay [5] was -5.2e-05 (inactive). Further, the slope in assay [6] was 0.00401 (inactive).
`CC1CCCN(C(=O)CN2C(=O)c3ccccc3C2=O)C1` (centres undefined): the cell count in assay [1] turned out to be 432. The inhibition was 4.9% (inactive) in assay [1], -27.3% (inactive) in assay [3], 14.5% (inactive) in assay [7] and 20.6% (inactive) in assay [8]. Further, the inhibition of aggregation in assay [2] is 15.5% (inactive). The nuclei count was 136% in assay [2] and 102% in assay [3]. Besides, the fluorescence slope in assay [4] is -0.272 (inactive). Besides, the NADPH fluorescence slope in assay [5] was -3.7e-05 (inactive). In assay [6], the slope was 0.00658 (inactive).
For `COc1ccccc1OCC(=O)Nc1cccc(-c2nc3ccccc3o2)c1`, in assay [1], the cell count was 468. The inhibition in assay [1] was 0% (inactive); in assay [3], -65.1% (inactive); in assay [7], -0.911% (inactive); in assay [8], -2.39% (inactive). The inhibition of aggregation in assay [2] was 1% (inactive). For the same molecule, the nuclei count in assay [2] was determined as 61.8%; in assay [3], 110%. Further, the fluorescence slope in assay [4] is -0.374 (inactive). Besides, in assay [5], the NADPH fluorescence slope is -1.4e-06 (inactive). Besides, the slope in assay [6] was 0.00387 (inactive).
Turning to `CCCSC1=C(C#N)C(c2cc(OC)ccc2OC)CC(=O)N1` (centres undefined), in assay [1], the cell count came to 674. The inhibition in assay [1] was 5.8% (inactive); in assay [3] it was -61.3% (inactive); in assay [7], 18.1% (inactive); in assay [8], 25.8% (inactive). Moreover, in assay [2], the inhibition of aggregation is 10.8% (inactive). Moreover, the nuclei count was 114% in assay [2] and 116% in assay [3]. For the same molecule, in assay [4], the fluorescence slope is -0.518 (inactive). The NADPH fluorescence slope in assay [5] was -4.2e-05 (inactive). In addition, the slope in assay [6] was 0.00728 (inactive).
Consider `Cc1ccc(-c2nnc(SCC(=O)N3c4ccccc4NC(=O)C3(C)C)n2N)cc1`, for which the cell count in assay [1] was 809. Moreover, the inhibition in assay [1] was -0.7% (inactive); in assay [3] it was -92% (inactive); in assay [7], -12.6% (inactive); in assay [8] it was -5.26% (inactive). The inhibition of aggregation in assay [2] is -26.4% (inactive). Also, the nuclei count turned out to be 93.6% in assay [2] and 120% in assay [3]. For the same molecule, the fluorescence slope in assay [4] is -0.361 (inactive). Also, the NADPH fluorescence slope in assay [5] was -2.3e-05 (inactive). In addition, in assay [6], the slope is 0.00498 (inactive).
